Assay outcomes: PubChem, several laboratories
BioA inh-1: inhibitors of Mycobacterium tuberculosis BioA enzyme | inhibition, % at 9.99 µM | hit rate 0.096% among 360,000 | purified M. tuberculosis BioA enzyme, plate reader; in the data active means inhibition above about 40%
FadD28 FP inh: inhibitors of Mycobacterium tuberculosis FadD28 bisubstrate binding | FadD28 bisubstrate probe binding, fluorescence polarization | inhibition, % at 12.5 µM | hit rate 0.22% among 360,000 | AID 588549; in the data active means inhibition above about 8.5%, passing the limit was not always enough
TcdB GH inh: blocks C. difficile toxin B glycohydrolase activity; P18177; TcdB glycohydrolase enzymatic assay, plate reader; inhibition, % at 9.99 µM; hit rate 0.24% among 350,000; AID 652162; in the data active means inhibition above about 10%
RecA intein inh: blocks M. tuberculosis RecA intein splicing; P9WHJ3; cell-free RecA intein splicing, fluorescence; inhibition, % (test concentration not listed); hit rate 0.75% among 290,000; AID 2221; in the data active means inhibition above about 30%;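 further: 0% = vehicle wells and 100% = reference inhibitor control wells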
Mtb UGM inh: blocks M. tuberculosis UGM enzyme | inhibition, % at 10 µM | hit rate 0.06% among 320,000 | purified UGM, fluorescence polarization probe displacement | P9WIQ1; in the data active means inhibition above about 10%, passing the limit was not always enough
Rv3671c inh: inhibitors of M. tuberculosis serine protease Rv3671c. P9WHR9. inhibition, % at 5.96 µM. hit rate 0.048% among 320,000; in the data active means inhibition above about 38%;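 further: extracellular domain of Rv3671c used as enzyme; 0% = enzyme with DMSO and 100% = no enzyme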
BioA inh-2: blocks M. tuberculosis BioA aminotransferase. 310 tested, under 10 active. purified BioA enzyme, plate reader, dose response. shares compounds with BioA inh-1. max activity, %;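 further: top concentration of the dilution series was 10 µM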
HepG2 cytotox: cytotoxicity in HepG2 cells | shares compounds with BioA inh-1 | plate reader | max activity, % | 310 tested, under 10 active | AID 651898
NIH3T3 tox 5: kills NIH3T3 cells. NIH3T3 cytotoxicity, plate reader. shares compounds with BioA inh-1. AID 651900. activity change, negative = cytotoxicity, % at 26 µM. 310 tested, under 10 active
Starred values were filed as active, the others as inactive; i = inactive; . = not tested or not shown. Only some compounds are listed: those with a hit (about 0.97% of all), similar ones and a draw of the others. Unless noted, how the calls were made is not given here.

SMILES	BioA inh-1	FadD28 FP inh	TcdB GH inh	RecA intein inh	Mtb UGM inh	Rv3671c inh	BioA inh-2	HepG2 cytotox	NIH3T3 tox 5
O=C(c1cccc(F)c1)N1CC[C@@H]2[C@H](CO)Nc3ccc(-c4cccc(F)c4)cc3[C@@H]21	41*	.	.	.	.	.	-6	i	-7
COC(=O)c1c(C(=O)OC)c(-c2ccccc2)n2c1CS(=O)C2 (stereo unspecified)	73*	0	.	-4	-1	-4	-2	24	6
C[C@@H]1CN([C@@H](C)CO)C(=O)Cc2cc(NC(=O)CCCN(C)C)ccc2O[C@H]1CN(C)S(=O)(=O)c1cccs1	3	.	.	.	.	.	.	.	.
O=S(=O)(c1ccccc1)N1C[C@@H]2N[C@H](C1)C2c1ccc(/C=C/c2ccccc2)cc1 (stereo partly specified)	.	.	0	.	.	.	.	.	.
COC(=O)Cn1cc(C=C2C(=O)NC(=O)NC2=O)c2ccccc21	7	0	1	-4	0	-16	.	.	.
Cc1ccc(Cc2c(C)nc3nc(SCC(=O)NCCCN4CCCCC4)nn3c2C)cc1	54*	1	-1	.	0	-1	-2	-12	10
COc1ccc(Cc2c(-c3ccc(OC)c(OC)c3)nc3ccc(C)cn23)c(C)c1	79*	-8	2	.	.	.	4	-3	-1
CCNC(=O)C[C@H]1CC[C@@H]2[C@H](COC[C@@H](O)CN2C(=O)c2ccccn2)O1	-2	.	.	.	.	.	.	.	.
CO[C@@H]1CN(C)C(=O)c2ccc(NC(=O)c3cccc(F)c3)cc2OC[C@@H](C)N(C)C[C@@H]1C	6	.	0	.	.	.	.	.	.
O=C(CCN1CCCCC1)N[C@@H]1CC[C@@H](CCn2cc(-c3ccccc3)nn2)O[C@H]1CO	3	.	1	.	.	.	.	.	.
Cc1cc(/C=C(/C#N)C(=O)Nc2ccccc2)c(C)n1-c1cccnc1	55*	-5	0	-3	3	0	-7	6	-1
COc1ccc(NC(=O)Nc2ccc3c(c2)C(=O)N([C@@H](C)CO)C[C@H](C)[C@H](CN(C)S(=O)(=O)c2ccc(F)cc2)OCCCC[C@@H](C)O3)cc1	1	.	-4	.	.	.	.	.	.
CC(C)CC#Cc1cnc2c(c1)C(=O)N([C@H](C)CO)C[C@@H](C)[C@H](CN(C)C(=O)C1CCOCC1)O2	2	.	1	.	.	.	.	.	.
COC(=O)c1c(C(=O)OC)c(-c2ccc(F)cc2)n2c1CS(=O)C2 (stereo unspecified)	60*	-2	1	-2	0	1	-7	-6	-5
COc1ccc(C(=O)Nc2cccc(NC(=O)c3cccs3)c2)cc1	59*	-8	1	4	2	-43	-8	15	-2
COc1ccc(-c2cc(NC=O)c3ncc(-c4cccc(C(=O)N(C)C)c4)n3c2)cn1	42*	-2	-3	.	.	.	-5	-10	-4
COc1ccccc1-c1cnc2c(c1)C(=O)N([C@H](C)CO)C[C@H](C)[C@H](CN(C)Cc1ccncc1)O2	-4	.	1	.	.	.	.	.	.
CCCNC(=O)N1CC2(C1)[C@@H](c1ccccc1)[C@@H](CO)N2CC1CC1	.	.	0	.	.	.	.	.	.
S=c1[nH]nc(C2CCCCC2)n1/N=C/c1cccc(Br)c1	0	-3	-1	-1	0	-3	.	.	.
COc1cc2cccc(OC)c(=O)c2c(O)c1OC	1	-2	0	-2	-2	-18	.	.	.
CCn1c(=O)n(CC)c2cc(N3CCCC3)c(NC(=O)c3ccc(F)cc3)cc21	17	1	0	-6	-1	-6	.	.	.
CCOc1ccc(C(=O)Nc2cc3c(cc2N2CCCC2)n(CC)c(=O)n3CC)cc1OCC	57*	-1	0	0	-1	-1	-10	-12	-14
CC(Cl)C(=O)Nc1cc(C(C)(C)C)nn1-c1ccccc1 (stereo unspecified)	.	-2	0	0	2	0	.	.	.
